CYP2C9 activ – activators of human CYP2C9. P11712. recombinant CYP2C9, luciferin-H conversion, luminescence; active compounds read high; factor 1 = untreated enzyme, 0 = blocked. activation factor at 5 µM. 1.4% of 96,000 active. AID 1024;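 active means activation factor of 2 or more for CYP2C9 at a 5 µM dose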;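 further: 0 = sulfaphenazole-blocked wells and 1 = vehicle-only wells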
CYP2C9 inhib – human CYP2C9 inhibition | 20% of 96,000 active | inhibition, % at 5 µM | AID 777 | CYP2C9 Supersomes, luciferin-H conversion, luminescence;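 active means blocking of liver enzyme CYP2C9 beyond about 50% at 5 µM, limit read from the data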
EphB4 ephrin blk – EphB4-ephrin-B2 interaction antagonism; 0.15% of 97,000 active; P54760; inhibition, % at 7 µM; EphB4 LBD / TNYL-RAW-Alexa532 peptide, fluorescence polarization; AID 720;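 active means inhibition above the screen-wide mean inhibition plus 3 SD, cut at about 15% in these data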;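 further: 0% = DMSO wells and 100% = excess unlabeled TNYL-RAW peptide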
CYP2C19 inh – inhibitors of human CYP2C19 | CYP2C19 Supersomes, luciferin-H EGE luminescence, 30 min | 21% of 96,000 active | inhibition, % at 5 µM | P33261 | AID 778;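 active means CYP2C19 inhibition above a set limit at 5 µM in the primary screen, cut at about 50% in these data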;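 further: plate controls were negative control wells for no effect and 2.5 mM tranylcypromine positive control for full effect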
Target sequence (P33261 whole entry, looked up): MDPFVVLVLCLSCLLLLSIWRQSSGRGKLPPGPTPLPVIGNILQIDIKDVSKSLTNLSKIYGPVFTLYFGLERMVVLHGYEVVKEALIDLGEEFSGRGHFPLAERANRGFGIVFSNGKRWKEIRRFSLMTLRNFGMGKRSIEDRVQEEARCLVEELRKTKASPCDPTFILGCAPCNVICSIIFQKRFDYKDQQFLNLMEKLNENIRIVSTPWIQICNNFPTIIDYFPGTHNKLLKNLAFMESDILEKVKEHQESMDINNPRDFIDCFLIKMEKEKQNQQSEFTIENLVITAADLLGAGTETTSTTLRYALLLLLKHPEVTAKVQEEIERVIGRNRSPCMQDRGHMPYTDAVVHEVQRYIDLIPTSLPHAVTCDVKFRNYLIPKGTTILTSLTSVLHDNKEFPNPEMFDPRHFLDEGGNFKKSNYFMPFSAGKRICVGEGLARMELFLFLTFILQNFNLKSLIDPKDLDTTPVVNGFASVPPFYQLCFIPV
CYP2C19 act – increases human CYP2C19 enzyme activity; P33261; recombinant CYP2C19, luciferin-H EGE luminescence; active compounds read high; 0 = fully inhibited enzyme, 1 = untreated enzyme; activation factor at 5 µM; 96,000 tested, under 10 active;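 active means activation factor of at least 2 at 5 µM in the primary screen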;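 further: 0 = wells with 2.5 mM tranylcypromine and 1 = vehicle-only wells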
The depositor's hits bear a star; x = no result given. Only some compounds are listed: those with a hit (about 27% of all), similar ones and a draw of the others.

SMILES	CYP2C9 activ	CYP2C9 inhib	EphB4 ephrin blk	CYP2C19 inh	CYP2C19 act
O=C(NCCN1CCCCC1)c1ccco1	x	x	-9	x	x
Cc1ccc2c(c1)N(CC(=O)NCc1cccnc1)C(=O)CO2	x	x	8	x	x
Cc1c(C(=O)N2CCCC2)sc(NC(=O)c2ccccc2)c1C#N	x	x	2	x	x
Cc1ccc2oc3c(c(=O)c2c1)C(c1cccc(Br)c1)N(Cc1ccco1)C3=O (stereo not drawn)	0.8	20	-6	9	0.9
CCOc1ccc(NS(=O)(=O)c2ccc(OC)c(C)c2)cc1	0.1	92*	8	93*	0.1
O=S(=O)(Nc1cccc2cccnc12)c1ccc(S(=O)(=O)N2CCCC2)cc1	0.7	30	-1	45	0.5
N#C/C(=N\Nc1ccccc1Cl)C(=O)c1ccccc1	0.8	22	2	30	0.7
Cc1cc(C(=O)CC#N)c(C)n1-c1ccc(OC(F)F)cc1	0.2	79*	7	91*	0.1
CCCOc1ccc(C(=O)C(c2ccccc2)N2CCOCC2)cc1 (stereo not drawn)	0.6	37	-1	14	0.9
COc1ccc(CNC(=O)c2cc(-c3ccccc3OC)on2)cc1	2.7*	-165	-8	-2	1
CCCc1nn(-c2cc(Cl)ccc2OC)c2c1C(=O)CC(C)(C)C2	0.3	66*	0	63*	0.4
COc1ccc(OCCSc2ncnc3nc[nH]c23)cc1	1	3	5	35	0.7
O=C1CC(Cc2ccccc2)C(=O)N1CCCn1ccnc1 (stereo not drawn)	0.3	69*	-6	100*	0
CCc1ccc(C(=O)NCc2cccs2)s1	0.5	45	x	80*	0.2
C=CCN1CCN(C(c2ccc(OC)c(OC)c2)c2nnnn2C(C)(C)C)CC1 (stereo not drawn)	1	-3	x	0	1
O=S(=O)(c1ccc(Oc2ncnc3scc(-c4ccccc4)c23)cc1)N1CCOCC1	0.3	73*	3	72*	0.3
CC(=O)Nc1cccc(NC(=O)CSc2nnc(Cc3cccn3C)n2-c2ccc(C)cc2)c1	0.6	38	16*	3	1
COc1ccc(-c2nc(CSCC(=O)NCc3ccco3)c(C)o2)cc1	0.7	28	3	15	0.8
COC(=O)C1C2C=CC(C3CC23)C1C(=O)OCC(=O)c1ccccc1 (stereo not drawn)	0.4	57*	0	95*	0
CC(C)c1ccc(NC(=O)C(c2ccccc2)N2CCOCC2)cc1 (stereo not drawn)	0.3	68*	x	55*	0.4
Cc1ccc2cc(C=C(C#N)C#N)c(N3CCCCC3)nc2c1	0.7	26	-3	6	0.9
Cc1cc(OCc2nn[nH]n2)c2c(C)c(Cc3ccccc3)c(=O)oc2c1	0	98*	-3	80*	0.2
CCCCOc1ccccc1C1NC(=O)NC(C)=C1C(=O)OCCOCC (stereo not drawn)	0.3	75*	3	70*	0.3
CCOC(=O)C(C)Sc1nc(N)c(NC(=O)c2ccc(OC)c(OC)c2)c(=O)[nH]1 (stereo not drawn)	1	2	0	-5	1
O=C(O)Cn1cc(C(=O)c2ccco2)c2ccccc21	1.1	-5	1	-7	1.1
SMILES	CYP2C9 activ	CYP2C9 inhib	EphB4 ephrin blk	CYP2C19 inh	CYP2C19 act
Oc1ccc(/C=N/Nc2cccc3cccnc23)c(O)c1	3*	-205	-2	5	1
Cc1cc(N2C(=O)C3C4C=CC(C4)C3C2=O)ccc1Br (stereo not drawn)	0.8	24	-5	73*	0.3
CCOC(=O)c1cc(-c2ccc(C)cc2)n(CCC(=O)NC(C)CC)c1C (stereo not drawn)	0.5	48	1	64*	0.4
O=C(CC1(O)C(=O)N(Cc2ccc3c(c2)OCO3)c2ccccc21)c1ccccc1 (stereo not drawn)	1	3	-1	48	0.5
O=S(=O)(c1ccc(-c2cn3ccccc3n2)cc1)N1CCOCC1	0.5	55*	-4	5	0.9
Cc1n[nH]c(C)c1CCc1nc2c3ccccc3nc(SCC(=O)Nc3ccccc3F)n2n1	0.1	95*	1	64*	0.4
O=C(c1ccc(CNc2c(N3CCOCC3)c(=O)c2=O)cc1)N1CC=C(c2ccccc2)CC1	0.4	59*	x	43	0.6
Cn1nc(-c2ccc(N3CCOCC3)c(NS(=O)(=O)c3ccccc3)c2)c2ccccc2c1=O	0.8	16	-1	53*	0.5
CN(CC(=O)Nc1cccc2c1CCCC2)S(=O)(=O)c1ccccc1	2.3*	-128	-3	26	0.7
COc1ccccc1N1Cc2ccccc2C1	0.9	5	7	-3	1
COc1ccc(C(=O)N2CCN(c3ccccn3)CC2)cc1	0.8	20	-1	67*	0.3
C=CCn1c2ccccc2c2nnc(SCCCn3c(=O)[nH]c4ccccc43)nc21	0.2	76*	-3	75*	0.3
CCOC(=O)C1=C(C)NC(SC(C)=O)=NC1c1ccc(OC(C)=O)c(OC)c1 (stereo not drawn)	0.4	62*	-1	90*	0.1
CC1CN(Cc2nc3c(c(=O)n(C)c(=O)n3C)n2CCCc2ccccc2)CC(C)O1 (stereo not drawn)	x	x	8	x	x
O=C(Nc1ccccc1)N1CCCC2CCCCC21 (stereo not drawn)	1	-1	-4	37	0.6
Cc1ccccc1CN(c1ccc(C(=O)N2CCc3ccccc3C2)cc1)S(C)(=O)=O	0.4	63*	-10	55*	0.5
CCn1c(SCC(=O)N2CCOCC2)nc2oc3c(Cl)cc(Cl)cc3c(=O)c2c1=O	0.6	38	0	11	0.9
O=C(COC(=O)C1CCCCC1C(=O)N1CCc2ccccc21)NCc1ccco1 (stereo not drawn)	0.3	71*	x	87*	0.1
Cc1onc(-c2ccccc2Cl)c1C(=O)N/N=C(\N)COc1ccc(Cl)cc1	0.7	34	1	0	1
CCc1nc2ccccc2n(CCOCCn2c(=O)c(CC)nc3ccccc32)c1=O	0.7	31	x	8	0.9
O=c1[nH]cnc2c([N+](=O)[O-])cccc12	1.1	-12	-5	-13	1.1
Cc1cc(=O)[nH]c(SCC(=O)C23CC4CC(CC(C4)C2)C3)c1C#N	0.9	9	12	-1	1
COc1ccc(CCNS(=O)(=O)c2cccc(F)c2)cc1OC	0.5	51*	-2	51*	0.5
CCOc1ccccc1-n1nnnc1SCC(=O)NC(=O)NCc1ccco1	0.7	27	x	79*	0.2
CCOC(=O)c1ccc(-n2c(N)c(C(=O)NCc3ccco3)sc2=S)cc1	0.6	41	6	15	0.9
CCN(CC)CCCNC(=O)c1cc(-c2ccc(O)cc2)on1	2.3*	-129	7	0	1
CC1CCCCN1C(=O)Cn1c(=O)oc2ccccc21 (stereo not drawn)	x	x	1	x	x
